95 compounds from PubChem BioAssay AID1626 (SRMLSC, 2009) can be followed below.

The campaign covered roughly 220,000 compounds. About 2,000 (0.91%) were called active. Not shown: some 2% with an inconclusive outcome. Not all results are given here. Potency and affinity values are given separately. Unmarked numbers belong to inactive results. No stated cut-off is given here; in the data, inconclusive means inhibition above about 80% without an active follow-up result; inactive means below that; test concentration not stated here.

This assay can be described thus: M. tuberculosis H37Rv growth inhibitors, H37Rv strain (AID 1626).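 Further: bacteria incubated seven days before Alamar blue readout; 0% = bacteria only wells and 100% = bacteria with antibiotic wells.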 The settings on record: stronger effect = higher value, concentration not given here.
The term inhibition denotes the relative decrease from the control value, in per cent. Consider `CC(OC(=O)c1snc(C(=O)NC2CCCCC2)c1N)C(=O)NC(C)(C)C` (stereo not given), for which the inhibition is 39%. The figure for `CCOC(=O)c1sc(C)c(C(=O)NC2CCCCC2)c1N` is 4.33%; for `CC(OC(=O)c1snc(C(=O)NC2CCCCC2)c1N)C(=O)NC1CCCCC1` (stereo not given) it is 2.49%; for `CCOC(=O)c1snc(C(=O)NC2CCCCC2)c1N` it is 5.5%. Take `COc1ccc(NC(=S)Nc2ccccc2F)c(OC)c1`: the inhibition was -4.54%.

Take `COC(=O)c1ccccc1NC(=O)C1CCCN(S(=O)(=O)c2ccc(OC)cc2)C1` (stereo not given): the inhibition was 5.41%.

On to `O=C(/C=C/c1ccccc1Cl)NCc1cccs1`, for which the inhibition is 2.96%. The figure for `O=C1CC(SCc2nc3ccccc3[nH]2)C(=O)N1c1ccc(F)c(Cl)c1` (stereo not given) is -2.51%; for `Cc1cccn2c(=O)c3cc(C(=O)NC(C)c4ccccc4)c(=N)n(CCCn4ccnc4)c3nc12` (stereo not given) it is 48.6%. Take `C=CC(=O)NC1CC2CCC1(C)C2(C)C` (stereo not given): the inhibition is 6.5%. Consider `CC1(C)C2CCC1(C)C(Nc1ccccc1)C2` (stereo not given), for which the inhibition was 3.82%.

Take `Cc1onc(-c2c(F)cccc2Cl)c1C(=O)N1CCN(c2ncccn2)CC1`: the inhibition was 3.2%. With `COc1cc(CNn2c(C)n[nH]c2=S)cc(Br)c1OCc1ccc(F)cc1`, the inhibition is 6.01%. Next, `CCOc1ccc(N=C(/C(C(=O)C(=O)N2CCOCC2)=C(/O)c2ccccc2)c2ccccc2)cc1`: 70.8%; `CCOc1ccc(OCc2ccc(C(=O)N3CCOCC3)cc2)cc1`: -3.72%; `O=C(c1ccccc1)c1cccs1`: 0.41%. The figure for `Nc1ccc(C(=O)c2cccs2)cn1` is -5.69%; for `COc1ccc(-c2csc(NC(CO)c3nc4ccccc4n3CCCO)n2)cc1` (stereo not given) it is 1.28%; for `Cc1cc(-c2csc(NC(=O)c3cc4ccccc4o3)n2)c(C)n1C` it is -8.86%. Take `Cc1ccc(C(=O)Nc2nc(-c3cccnc3)cs2)o1`: the inhibition was 7.51%. Take `O=C(Nc1ccccn1)c1cc2ccccc2o1`: the inhibition is 9.27%. As for `Cc1ccc(-c2csc(NC(=O)c3ccc(C)o3)n2)cc1`, the inhibition is 10.4%. Next, `CCCCn1nnnc1SCC(=O)N1CCOCC1`: -13.6%; `Cc1[nH]nc2c1C(c1cccs1)C(C#N)=C(N)O2` (stereo not given): 8.65%. For the compound `CC(O)[C@H]1CNC(=O)C(=O)N1CCC12CC3CC(CC(C3)C1)C2` (stereo not given in full), the inhibition was -0.53%.

In the case of `COc1ccc(OC)c(S(=O)(=O)Nc2ccc3oc4c(c3c2)C(=O)CCC4)c1`, the inhibition is -4.7%. With `CC(=O)Oc1ccc2oc(C)c(C(=O)N3CCOCC3)c2c1`, the inhibition is -12.9%. Next, `COc1ccc(-n2c(O)c(C(C)=NCc3ccc4c(c3)OCO4)c(=O)[nH]c2=O)cc1`: 0.11%; `CC(C)N(C(=O)CC1ON(C)C(=O)N1c1ccc(Cl)cc1)C(C)C` (stereo not given): -4.4%. Next, `CCOC(=O)C1=C(c2ccccc2)N=c2s/c(=C\c3cc(OC)c(OC)c(OC)c3)c(=O)n2C1c1cccs1` (stereo not given): -2.92%; `CCOC(=O)C1=C(C)N=c2s/c(=C/c3ccccc3)c(=O)n2C1c1ccc(OC)c(OC)c1` (stereo not given): 1%. Take `S=C(NCCc1ccccc1)Nc1ccccc1N1CCOCC1`: the inhibition is 0.99%. Turning to `COc1ccc([N+](=O)[O-])cc1NC(=O)C(C)OC(=O)c1cccnc1Cl` (stereo not given), the inhibition was -2.19%. The figure for `CC1=C(C(=O)Nc2ccccn2)C(c2ccc(Cl)cc2)NC(=S)N1` (stereo not given) is -5.44%; for `CCOC(=O)c1cnc(Nc2nc3ccccc3o2)nc1CSC(=S)N(CC)CC` it is -2.38%; for `CCOC(=O)c1cnc(Nc2nc3ccccc3o2)nc1CSc1ncccn1` it is 0.18%. Consider `O=C1c2cc(O)cc(O)c2C(=O)c2c1cc(O)c([C@@H](CO)CCO)c2O`, for which the inhibition is -0.07%. As to `Cc1cc(NC(=O)CCCC(=O)N(c2ccccc2)C(C(=O)NC2CCCCC2)c2cccs2)no1` (stereo not given), the inhibition is -3.8%.

In the case of `Cc1ccc([N+](=O)[O-])cc1N(CC(=O)NC1CCCC1)S(C)(=O)=O`, the inhibition was 1.23%.

As for `Cc1c(/C=N\NC(=O)C2COc3ccccc3O2)c2ccccc2n1C` (stereo not given), the inhibition is 10.6%.

`C#CCNC(=O)C1=C[C@@H](C2CC2)[C@H](CCCO)[C@@H](OCC)O1`: the inhibition is -9.56%. Next, `CC(=O)Nc1nnc(-c2ccc(Cl)s2)o1`: 2.92%; `O=C(Nc1nnc(-c2ccco2)o1)C1CCCCC1`: 3.01%; `O=C(Nc1nnc(-c2ccncc2)o1)C1CCCCC1`: 0.18%. Next, `CCC(=O)Nc1nnc(-c2ccc(Cl)s2)o1`: 13.6%; `Cc1cc(C(=O)COc2ccc(Cl)cc2Br)c(C)n1C`: -4.24%; `CCN(CC)C(=O)C1CCCN(c2ccc([N+](=O)[O-])cc2/C=N/NC(=O)c2ccccc2)C1` (stereo not given): 9.19%. Next, `Cc1ccc(CNC(=O)CCc2nc(-c3cccs3)no2)cc1`: 6.02%. `CCN(CC)S(=O)(=O)c1ccc(NS(=O)(=O)CC23CCC(CC2=O)C3(C)C)cc1` (stereo not given): the inhibition is -3.32%.

Regarding `C=CCNC(=O)c1ccc(-n2cccc2)cc1`, the inhibition is 8.71%. The figure for `N#Cc1ccc(NC(=O)N2CCC(c3nc4c(nnn4Cc4cccc(Cl)c4)c(=O)[nH]3)CC2)cc1` is 69%. Regarding `O=C(Nc1ccc(F)cc1)N1CCC(c2nc3c(nnn3Cc3cccc(Cl)c3)c(=O)[nH]2)CC1`, the inhibition was 64.2%. As to `N/C(=N\OC(=O)CCc1ccccc1)c1ccccc1Cl`, the inhibition was 14.4%. Regarding `COc1cc(CNC(C)(C)CO)cc(Br)c1OCc1ccc(Cl)cc1Cl`, the inhibition was 62.5%.

Regarding `COc1cc(CNC(C)(C)CO)cc(Br)c1OCc1ccc(Cl)cc1`, the inhibition was 9.24%. Consider `COC(=O)CCC(=O)OC1(C)C(=O)C2=CN(Cc3ccco3)C(c3ccc(OC)cc3)=CC2=C(Br)C1=O` (stereo not given), for which the inhibition was 1.66%.

For `O=C(COC(=O)c1ccccn1)Nc1nccs1`, the inhibition was -5.49%. In the case of `CCCc1cc(C(=O)Nc2nnc(C)s2)cs1`, the inhibition is 1.88%. The figure for `Cc1cnc(NC(=O)c2sc3ccccc3c2Cl)s1` is 3.19%. Next, `O=C(Nc1nccs1)c1cnccn1`: -1.5%; `O=C(Nc1ccncc1)c1sc2ccccc2c1Cl`: 2.92%. The figure for `CCC(=O)Nc1cccc(C(=O)Nc2nccs2)c1` is 2.64%; for `Cc1onc(-c2c(F)cccc2Cl)c1C(=O)Nc1nccs1` it is 6.17%.

In the case of `COC(=O)c1nc(N)sc1-c1ccc(OC)cc1`, the inhibition was -1.47%. Regarding `CCCS(=O)(=O)N1CCN(Cc2ccc([N+](=O)[O-])cc2)CC1`, the inhibition is 5.19%.

As to `COc1ccc(CNC(=O)COC(=O)c2ccc(Br)cc2)cc1`, the inhibition is 5.06%. The figure for `CN(C)NC(=O)C(NC(=O)c1ccccc1)C12CC3CC(CC(C3)C1)C2` (stereo not given) is -4.07%; for `CCn1c(=O)c(C(=O)CN2CCCc3ccccc32)c(N)n(Cc2ccccc2)c1=O` it is -5.75%. Next, `COc1ccc(-c2nnc3n2C(C)(C)Cc2cc(OC)c(OC)cc2-3)cc1`: 3.77%; `COC(=O)[C@@H](NC(=O)Nc1ccc(OC)cc1)C(C)C`: 2.16%. Next, `COc1ccc(NS(=O)(=O)c2ccc(O)c(C(=O)OCC(=O)NC(C)C3CC4CCC3C4)c2)cc1` (stereo not given): -0.76%; `CCc1ccc(NC(=O)c2ccccc2Br)cc1`: 6.96%. In the case of `CC(SC1CCCC1)C(=O)NC(C)(C#N)C(C)C` (stereo not given), the inhibition was -2.88%. The figure for `CC(C)(C)NC(=O)C1CCC(CNc2c(N3CCCCC3)c(=O)c2=O)CC1` (stereo not given) is -2.67%. The figure for `CCOc1ccc(NC(=O)CN2CCN(CC(=O)Nc3ccc(F)cc3)CC2)cc1` is 9.61%; for `COc1ccc(NC(=O)CN2CCN(C3c4ccccc4-c4ccccc43)CC2)c(OC)c1` it is 28.6%; for `COc1ccc(NC(=O)CN2CCN(C3c4ccccc4-c4ccccc43)CC2)cc1` it is 18.1%. The figure for `CCOc1ccc(NC(=O)CN2CCN(CC(=O)Nc3ccc(F)c(F)c3)CC2)cc1` is 10.7%; for `COc1ccc(C(=O)N[C@H](C(=O)OCc2cc(=O)oc3cc(C)ccc23)C(C)C)cc1` it is 9.93%; for `Cc1cccc(C)c1OCCCCn1cnc2ccccc2c1=O` it is -6.94%.

As for `CCOC(=O)N1CCN(C(=O)CCCn2c(=O)[nH]c3ccccc3c2=O)CC1`, the inhibition was 1.26%. As to `COC(=O)C1=C(C)NC(C)=C(C(=O)OC)C1C1CC=CCC1` (stereo not given), the inhibition is 5.42%.

Consider `Cc1cccn2cc(-c3cccc(NC(=O)c4cccs4)c3)nc12`, for which the inhibition was 2.98%. The figure for `COc1ccc(-c2cc(C(=O)OC3CCOC3=O)c3ccccc3n2)cc1OC` (stereo not given) is -3.98%; for `CCOC(=O)N1CCN(C(=O)CSc2ccc(-c3ccccc3OC)nn2)CC1` it is 3.28%. The figure for `COC(=O)c1ccc(Cl)c(S(=O)(=O)N2CCCC2)c1` is 4.58%; for `C=C(C)C1Cc2c(C)nn(-c3cccc4ccccc34)c2C1` (stereo not given) it is 13.7%; for `C=C(C)C1Cc2c(C)nn(-c3ccccc3)c2C1` (stereo not given) it is 3.68%. With `COc1ccccc1CCc1nnc(CCC(=O)NC(C)Cc2cccnc2)o1` (stereo not given), the inhibition is 4.51%. Next, `COc1ccccc1Nc1nnc(SCC(=O)N2CCCC2)s1`: -3.72%; `O=C(CCC1CCCCC1)NNC(=O)NC12CC3CC(CC(C3)C1)C2`: -2.75%; `OC(CNCC1CCCO1)Cn1c2ccc(Br)cc2c2cc(Br)ccc21` (stereo not given): 43.1%.

On to `OC(CNCc1ccco1)Cn1c2ccccc2c2ccccc21` (stereo not given), for which the inhibition is 0.42%.

Regarding `O=C(CCc1nnc(Cc2c[nH]c3ccccc23)o1)NC1CCCC1`, the inhibition was -6.46%.

For `CN(C)S(=O)(=O)c1ccc(NC(=O)CSc2nnnn2C)cc1`, the inhibition is 2.23%.
